Source: PubChem
CHO-K1 Ca antag: M1 antagonist counterscreen hit in parental CHO-K1 cells; ATP-induced calcium, Fluo-8 fluorescence; AID 602250; 0.6% of 360,000 active; inhibition, % at 3 µM;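 active = inhibition above a per-plate cutoff, the plate's mean sample inhibition plus 3 SD, cut at about 24% in these data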
CHO-K1 Ca ag: counter-screen for M1 agonists: effect in parental CHO-K1 cells | Fluo-8 calcium fluorescence; scaled to maximal ATP response, vehicle zero | AID 602248, 2012 | activation, % at 3 µM | 0.48% of 360,000 active; in the data active = activation above about 15%;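 also: untransfected CHO-K1 host cells lacking M1 receptor as counterscreen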
M1 PAM parental: nonselective calcium activators in parental CHO-K1 cells, primary screen, counter-screen for M1 PAM project, cell-based, Fluo-8 calcium fluorescence, full deck, 1536-well; ATP EC20; 0% at ATP EC20, 100% at ATP max; activation, % at 3 µM; 0.02% of 360,000 active; AID 602247, 2012;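 active = activation above the run cutoff, the mean activation of all test compounds plus 3 SD, cut at about 40% in these data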;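 also: peak over basal fluorescence ratio in a 140 s read after ATP addition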
CHRM1 PAM: human M1 muscarinic receptor positive allosteric modulators, primary screen, CHO-K1 cells, Fluo-8 calcium fluorescence, 1536-well | CHO-K1 hM1, ACh EC20; 0% = ACh EC20, 100% = maximal ACh | activation, % at 3 µM | 0.088% of 360,000 active | AID 588819, 2011; in the data active = activation above about 19%, passing the limit was not always enough
Target sequence (P11229 whole entry, looked up): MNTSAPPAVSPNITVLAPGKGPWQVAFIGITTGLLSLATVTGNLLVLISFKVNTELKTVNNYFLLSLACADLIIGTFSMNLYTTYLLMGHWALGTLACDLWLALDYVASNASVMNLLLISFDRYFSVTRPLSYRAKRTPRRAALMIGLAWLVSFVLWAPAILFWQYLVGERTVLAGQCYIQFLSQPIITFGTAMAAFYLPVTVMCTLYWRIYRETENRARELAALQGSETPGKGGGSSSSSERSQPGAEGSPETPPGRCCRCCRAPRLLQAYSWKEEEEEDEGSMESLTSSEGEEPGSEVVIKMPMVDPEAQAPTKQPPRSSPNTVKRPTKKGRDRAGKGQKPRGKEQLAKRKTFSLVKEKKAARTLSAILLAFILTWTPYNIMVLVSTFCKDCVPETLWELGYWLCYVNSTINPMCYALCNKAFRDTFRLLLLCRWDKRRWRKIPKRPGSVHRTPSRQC
CHRM1 agonist: human M1 muscarinic receptor agonists, primary screen, Fluo-8 calcium fluorescence, CHO-K1 cells, HTS; Muscarinic acetylcholine receptor M1 (Homo sapiens), P11229; 0.33% of 360,000 active; AID 588814, 2011; activation, % at 3 µM; CHO-K1 hM1, agonist mode; 0% DMSO, 100% acetylcholine EC100;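 active = activation above the run's mean compound activation plus 3 SD, cut at about 16% in these data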;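 also: peak over basal fluorescence ratio within a 140 s kinetic read after compound addition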
M1 antag: human M1 muscarinic receptor antagonists, primary screen, CHO-K1 cells, Fluo-8 calcium fluorescence, 1536-well | CHO-K1 hM1, ACh EC80 antagonist | inhibition, % at 3 µM | AID 588852, 2011 | 1.3% of 360,000 active;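 active = percent inhibition above its own plate's cutoff, namely the mean of that plate's compound wells plus 3 SD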;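 also: peak over basal fluorescence ratio during 140 s after agonist addition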
Large screens that a line does not name were inactive. This is a sample that favours compounds with a hit; in the whole collection about 2.4% have one here.

CCOC(=O)C1CCCN(C2CC(=O)N(c3ccc(C)cc3)C2=O)C1 (stereo not drawn)	CHRM1 agonist 20.1
COc1cc(C=NNc2nc3c([nH]2)c(=O)n(C)c(=O)n3C)ccc1O	none
Cc1nc(-c2ccccn2)sc1C(=O)O	none
O=C(NCc1ccccc1Cl)[C@H]1CCCN1C(=O)[C@H]1CCCN1C(=O)c1cccc2ccccc12	CHO-K1 Ca ag 16 (no result: CHRM1 PAM, CHRM1 agonist, M1 antag)
Cc1ccc(OC(C)C(=O)Nc2ccc(S(=O)(=O)N3CCOCC3)cc2)cc1 (stereo not drawn)	CHRM1 agonist 22
COc1cc(C(=O)Nc2ccc3c(c2)N(C(=O)CCN(C)C)c2ccccc2CC3)cc(OC)c1OC	M1 antag 27
COc1ccc(NC(=S)N2CCN(C(c3ccccc3)c3ccccc3)CC2)cc1OC	M1 antag 38
CC1CCCCC1NC(=O)c1cc(S(=O)(=O)N2CCCCC2)ccc1N1CCOCC1 (stereo not drawn)	none
COc1cccc(CNC(=O)Cn2cc([N+](=O)[O-])cn2)c1	none
CC(C)[N+](C)(CCOC(=O)C1c2ccccc2Oc2ccccc21)C(C)C	M1 antag 97
COc1ccc(Cn2c(-c3ccc(Br)cc3)c[n+]3ccccc23)cc1	M1 antag 42
C[C@]12CCC(=O)C=C1CC[C@@H]1[C@@H]2[C@@H](O)C[C@@]2(C)[C@H]1CC[C@]2(O)C(=O)COC(=O)CCC(=O)O	none
Cc1cccc(CNC(=O)Cn2ccc3cc(S(=O)(=O)N4CCCC4)ccc32)c1	none
CCOC(=O)N1CCC(NC(=O)c2cc(C(=O)Nc3ccc(OCC)cc3)ccc2CO)CC1	none
CN(C)S(=O)(=O)c1cccc(NC(=O)c2cccc(S(=O)(=O)N3CCc4ccccc43)c2)c1	M1 antag 34
CC1CCN(CCCCOc2cccc(Br)c2)CC1	M1 antag 83
O=C(COC(=O)C1=NN(c2ccccc2)C(=O)CC1)Nc1ccc([N+](=O)[O-])cc1C(F)(F)F	none
NC(=O)COC(=O)c1ccc(Cl)c(S(=O)(=O)N2CCCCCC2)c1	none
CN(c1ccccc1C(=O)Nc1ccc(S(=O)(=O)N2CCOCC2)cc1)S(=O)(=O)c1ccccc1	M1 antag 43
CC(C)c1cc(-c2cc(C(=O)NCc3ccccc3)on2)nc(NCC2CC2)n1	CHRM1 agonist 29.4, M1 antag 34.4
Cc1cc(=O)oc2cc(O)cc(OCc3ccccc3)c12	none
CN1CCN(CC/C=C2/c3ccccc3Sc3ccc(S(=O)(=O)N(C)C)cc32)CC1	none
Cc1ccc[n+](CC(=O)c2cc3ccccc3oc2=O)c1	M1 antag 90.4
CCn1cc(C(=O)NC2CCCc3c2cnn3-c2cccc(C)c2C)cn1 (stereo not drawn)	CHO-K1 Ca antag 25, M1 antag 31
O=C(NCc1ccc(Cl)cc1)c1ccc(CNc2c(N3CCCC3)c(=O)c2=O)cc1	none
CN1CCN(S(=O)(=O)c2cccc3nsnc23)CC1	none
Cc1cc(/C=N/n2cnnc2)c(C)n1-c1ccc(OCc2ccc(Cl)cc2)cc1	CHO-K1 Ca antag 24
O=C(c1[nH]c(C(F)(F)F)nc1-c1ccccc1)N1CCN(c2ccccc2)CC1	none
CC1(C)Oc2ccc3ccc(=O)oc3c2/C(=C/Nc2cccc(O)c2)C1=O	CHO-K1 Ca antag 29
O=C(NCc1cccnc1)C1CCCN(S(=O)(=O)c2cccc3nsnc23)C1 (stereo not drawn)	M1 antag 38
O=C(O)C1Cn2c(nc3c(c2=O)C2(CCCC2)Cc2ccccc2-3)S1 (stereo not drawn)	none
CC(C)CCN1C(=O)c2cccc3c(N)ccc(c23)C1=O	CHO-K1 Ca antag 67.0, CHO-K1 Ca ag 152.2, CHRM1 agonist 151.3, M1 antag 70.4
Cc1cc(C)nc(/N=C(\N)Nc2ccc(CC(=O)OC(C)C)cc2)n1	CHO-K1 Ca antag 45, CHO-K1 Ca ag 37, M1 antag 59
OCCC1CN(Cc2nc(-c3ccc(F)cc3)cs2)CCN1CCc1ccccc1 (stereo not drawn)	none
COCCn1c(-c2ccc(F)cc2)nc2cccnc21	none
